Test [1] has as its target Ubiquitin carboxyl-terminal hydrolase 1 (Homo sapiens) (UniProt O94782). As to the kind of experiment: Inhibitors of USP1/UAF1: Pilot qHTS (AID 504865).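 Note: rhodamine fluorescence freed from ubiquitin-rhodamine substrate followed over time; top concentration of the series differs between compounds; nearly all actives have a fitted effect of over 35% in size.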 A digest of the protocol: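 In 50mM HEPES pH 7.8 containing 0.5mM EDTA, 1mM TCEP, 0.1 mg/ml BSA and 0.01% Tween-20, 1nM USP1/UAF1 is exposed to compound for 15 min, then Ub-Rho (150nM final) is added and fluorescence is read over time.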
Background: qHTS replaces the single test concentration by a dilution series.

Test [2] deals with DNA dC->dU-editing enzyme APOBEC-3G (Homo sapiens) (UniProt Q9HC16). As to the kind of experiment: qHTS for inhibitors of Vif-A3G interactions: Validation (AID 588379). A digest of the protocol: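 HeLa cells stably expressing Vif and A3G-eYFP, 700 cells/well, incubated overnight at 37 deg C, then exposed to compound overnight at 37 deg C. Inhibition of Vif-mediated degradation read as increased yellow fluorescence (Ex 488/Em 500-530) by laser-scanning cytometry.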
Chain of DNA dC->dU-editing enzyme APOBEC-3G (Homo sapiens) (Q9HC16 whole entry, looked up): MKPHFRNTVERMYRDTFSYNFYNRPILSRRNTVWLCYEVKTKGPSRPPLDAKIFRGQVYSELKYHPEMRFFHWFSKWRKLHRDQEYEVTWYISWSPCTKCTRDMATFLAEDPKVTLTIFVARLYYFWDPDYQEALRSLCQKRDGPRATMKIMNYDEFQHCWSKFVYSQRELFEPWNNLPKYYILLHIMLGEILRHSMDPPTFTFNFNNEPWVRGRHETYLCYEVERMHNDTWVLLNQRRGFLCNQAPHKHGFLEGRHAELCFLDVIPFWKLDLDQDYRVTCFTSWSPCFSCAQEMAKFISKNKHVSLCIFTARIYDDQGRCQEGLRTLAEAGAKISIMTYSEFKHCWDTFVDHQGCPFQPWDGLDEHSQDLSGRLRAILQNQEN

Test [3] addresses Estrogen receptor (Homo sapiens) (UniProt P03372). Kind of test: qHTS assay for small molecule antagonists of estrogen receptor alpha signaling (AID 588513; active = well fitted curve in the direction sought with a large enough effect in the signal ratio, with a control signal flat, not every such curve was filed as active; the % refers to the signal ratio; note: potency is the fitted concentration of half-maximal effect). An outline of the steps: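 Fluorescence from CCF4 substrate after 2 h at room temperature gave reporter activity; cells had been exposed to compound and 0.5nM 17-beta-estradiol for 18 h at 37 C. Hill-equation fitting yielded IC50 and maximal response.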

For test [4] the target is unchanged. Kind of test: qHTS assay for small molecule agonists of estrogen receptor alpha signaling (AID 588514; calls by dose curve; note: nearly all actives have a fitted effect of over 70% in size). An outline of the steps: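 ER-alpha-UAS-bla GripTite HEK 293 cells in medium with 2% charcoal/dextran-treated FBS were treated with compound titrations at 37 C for 18 hrs; beta-lactamase reporter read by CCF4 fluorescence after 2 hrs at RT.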
In test [5] the target is Androgen receptor (Homo sapiens) (UniProt P10275). As to the kind of experiment: qHTS assay for small molecule antagonists of androgen receptor signaling (AID 588516; active = well fitted curve in the direction sought with a large enough effect in the signal ratio, with a control signal flat, not every such curve was filed as active; the % refers to the signal ratio; note: potency is the fitted concentration of half-maximal effect). The following applies: AR-UAS-bla HEK293, beta-lactamase ratio, antagonist mode, 16 h. An outline of the steps: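 Cells were plated and incubated 5 h, compounds added in titration, then R1881 (10 nM final) as agonist. After 16 h at 37 C, CCF4 substrate was loaded for 2 h at room temperature and fluorescence measured.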
Chain of Androgen receptor (Homo sapiens) (P10275 whole entry, looked up): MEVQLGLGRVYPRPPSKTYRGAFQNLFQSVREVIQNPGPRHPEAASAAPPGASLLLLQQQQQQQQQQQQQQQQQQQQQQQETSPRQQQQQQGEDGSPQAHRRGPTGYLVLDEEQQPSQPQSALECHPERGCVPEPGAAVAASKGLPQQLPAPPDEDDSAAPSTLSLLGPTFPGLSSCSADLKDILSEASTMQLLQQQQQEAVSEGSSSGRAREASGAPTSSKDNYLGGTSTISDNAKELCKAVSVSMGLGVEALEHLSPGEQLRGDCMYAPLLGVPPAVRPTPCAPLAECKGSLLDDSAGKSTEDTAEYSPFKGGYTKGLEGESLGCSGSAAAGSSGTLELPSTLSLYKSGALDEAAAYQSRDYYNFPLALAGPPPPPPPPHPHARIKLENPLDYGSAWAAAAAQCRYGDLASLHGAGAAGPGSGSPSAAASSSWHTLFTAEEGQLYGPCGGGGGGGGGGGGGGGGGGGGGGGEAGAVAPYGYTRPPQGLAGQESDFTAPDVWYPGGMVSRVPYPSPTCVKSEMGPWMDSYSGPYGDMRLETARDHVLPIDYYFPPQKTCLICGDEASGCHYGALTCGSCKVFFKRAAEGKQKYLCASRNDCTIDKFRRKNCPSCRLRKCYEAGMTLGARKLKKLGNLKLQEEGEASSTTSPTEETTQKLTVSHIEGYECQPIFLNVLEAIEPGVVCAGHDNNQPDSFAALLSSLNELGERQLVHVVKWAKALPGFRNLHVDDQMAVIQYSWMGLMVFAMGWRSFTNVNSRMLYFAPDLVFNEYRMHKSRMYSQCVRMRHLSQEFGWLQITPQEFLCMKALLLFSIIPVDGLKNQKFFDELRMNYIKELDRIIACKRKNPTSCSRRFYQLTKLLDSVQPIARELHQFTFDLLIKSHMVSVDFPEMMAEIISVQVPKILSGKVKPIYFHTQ

The target of test [6] is Bile acid receptor (Homo sapiens) (UniProt Q96RI1). As to the kind of experiment: qHTS assay for small molecule antagonists of farnesoid X receptor signaling (AID 588526; calls by dose curve; note: potency is the fitted concentration of half-maximal effect). A digest of the protocol:
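Antagonist mode: titrated compounds tested against chenodeoxycholic acid stimulation (normalized to 50 uM CDCA and DMSO) in GeneBLAzer HEK293T cells for 16 h. Beta-lactamase read by CCF4 fluorescence; IC50 from Hill fits.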

The target in test [7] is Glucocorticoid receptor (Homo sapiens) (UniProt P04150). Kind of test: qHTS assay for small molecule agonists of glucocorticoid receptor signaling (AID 588532; active = well fitted curve in the direction sought with a large enough effect in the signal ratio, with a control signal flat; the % refers to the signal ratio). Particulars: HeLa MMTV-bla, beta-lactamase ratio, agonist, 18 h; hits give high values; percent of dexamethasone control, DMSO zero. A digest of the protocol: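 MMTV-bla HeLa beta-lactamase reporter cells in 1% charcoal/dextran FBS medium, compounds up to 92 uM for 18 h at 37 C, CCF4 readout; normalized to 0.1 uM dexamethasone (100%), EC50 and efficacy from Hill fits.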
Chain of Glucocorticoid receptor (Homo sapiens) (P04150 whole entry, looked up): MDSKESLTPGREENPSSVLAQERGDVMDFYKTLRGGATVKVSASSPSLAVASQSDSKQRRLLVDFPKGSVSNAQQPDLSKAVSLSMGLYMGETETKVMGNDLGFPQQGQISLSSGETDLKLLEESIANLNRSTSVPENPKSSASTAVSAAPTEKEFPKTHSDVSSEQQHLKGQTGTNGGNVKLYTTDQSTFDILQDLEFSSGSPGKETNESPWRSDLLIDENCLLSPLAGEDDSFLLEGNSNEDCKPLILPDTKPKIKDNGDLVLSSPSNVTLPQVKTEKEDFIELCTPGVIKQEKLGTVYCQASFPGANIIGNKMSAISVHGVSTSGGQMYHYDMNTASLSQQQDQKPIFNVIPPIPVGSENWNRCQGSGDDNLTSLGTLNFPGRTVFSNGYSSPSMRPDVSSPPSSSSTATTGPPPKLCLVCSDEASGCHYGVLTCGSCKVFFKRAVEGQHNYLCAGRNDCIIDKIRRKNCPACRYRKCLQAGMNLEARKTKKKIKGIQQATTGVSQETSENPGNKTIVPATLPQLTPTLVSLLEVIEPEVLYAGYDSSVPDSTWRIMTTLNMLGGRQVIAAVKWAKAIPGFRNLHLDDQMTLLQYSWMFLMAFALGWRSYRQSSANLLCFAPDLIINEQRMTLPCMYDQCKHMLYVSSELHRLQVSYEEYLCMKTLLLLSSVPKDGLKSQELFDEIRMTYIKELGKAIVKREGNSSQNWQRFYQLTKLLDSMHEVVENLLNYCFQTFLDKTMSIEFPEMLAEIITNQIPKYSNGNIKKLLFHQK

Test [8] concerns the target phosphoglycerate mutase (Leishmania major) (UniProt Q4Q090). As to the kind of experiment: qHTS Validation Assay to Find Inhibitors of Phosphoglycerate Mutase (AID 504548). Note: series mostly up to about 58 µM. An outline of the steps:
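Luminescent end-point read-out via Kinase-GloPlus after a 10-minute development. Reaction: 1.25nM Leishmania major PGAM with substrate and compound, 45 minutes at room temperature in TEA buffer (pH 7.6) with MgCl2 and Tween-20.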

The nature of test [9]: qHTS for Inhibitors of ATXN expression: Validation of Cytotoxic Assay (AID 588349). An outline of the steps: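 HEK293 cells were dosed with titrated compounds for 72 hr at 37 degrees C. Viability was read by CellTiter Glo luminescence, with intracellular ATP as the marker of cell survival.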
Test [10] in a line: qHTS for Inhibitors of ATXN expression: Validation (AID 588378). Note: series mostly up to about 57 µM; nearly all actives have a fitted effect of over 75% in size. The text has this: Spinocerebellar ataxia type 2 (SCA2) is a multisystem neurodegenerative disease caused by a dominantly-acting mutation leading to expansion of a polyQ domain in the ataxin-2 protein (ATXN2). SCA2 patients develop progressive ataxia and later lose function in other neuronal systems. Prominent parkinsonian signs develop in some patients. Similar to many neurodegenerative disorders, no symptomatic or disease-modifying treatments are known.
The primary objective of project is to identify compounds inhibiting ATXN2 expression and to test them for efficacy in SCA2 mouse models. To this end, in a collaboration between Dr. Daniel Scoles and scientists at NCGC, a cell-based assay adapted to high-throughput screening has been developed to screen the NIH Molecular Libraries Small Molecule Repository (MLSMR).
NIH Chemical Genomics Center [NCGC]
NIH Molecular Libraries Probe Centers Network [MLPCN]
Assay Submitter (PI): Stefan Pulst and Daniel Scoles, University of Utah
4 ul of HEK293-ATXN2-FFLuc cell suspension (TBD cells/microL in phenol-red free DMEM) are dispensed into Greiner white solid bottom 1536-well assay plates, yielding a final well density of TBD cells/well. Plates are incubated for 2 hrs at 37 degrees C in 5% humidified CO2 to allow cell attachment. Compounds are then transferred via Kalypsys pin tool equipped with 1536-pin array (10nl slotted pins, V&P Scientific, San Diego, CA). In addition, duplicate serial dilutions of the control compounds ChemBridge 5553825, a previously identified ATXN2 expression inhibitor, and a known luciferase inhibitor, are pin-transferred. After incubation at 37 degrees C in 5% humidified CO2 for 24 hrs, CellTiter-Fluor reagent (1 ul) (Promega, Madison, WI) is then added and plates are incubated for 30 minutes, before being transferred to a ViewLux high-throughput CCD imager (PerkinElmer), wherein single end-point fluorescence measurements are acquired using the 405 nm excitation/525 nm emission filter set to assess cell viability. […] Luminescence is then measured on the ViewLux imager equipped with a clear emission filter using a 2 sec exposure.

Records with an inconclusive call do not appear. Where a call stands in place of a potency, no number is given. The source made the active and inactive calls. Unless noted, calls come from the whole dose curve; as a rule, active = well fitted curve in the direction sought with a large enough effect; inconclusive = small, poorly fitted or top-dose-only effect, or another doubt; inactive = no such curve, though single readings can be large; an effect the other way counts as inactive or inconclusive.

Consider 26 molecules from PubChem BioAssay (NCATS).

Chain of Estrogen receptor (Homo sapiens) (P03372 whole entry, looked up): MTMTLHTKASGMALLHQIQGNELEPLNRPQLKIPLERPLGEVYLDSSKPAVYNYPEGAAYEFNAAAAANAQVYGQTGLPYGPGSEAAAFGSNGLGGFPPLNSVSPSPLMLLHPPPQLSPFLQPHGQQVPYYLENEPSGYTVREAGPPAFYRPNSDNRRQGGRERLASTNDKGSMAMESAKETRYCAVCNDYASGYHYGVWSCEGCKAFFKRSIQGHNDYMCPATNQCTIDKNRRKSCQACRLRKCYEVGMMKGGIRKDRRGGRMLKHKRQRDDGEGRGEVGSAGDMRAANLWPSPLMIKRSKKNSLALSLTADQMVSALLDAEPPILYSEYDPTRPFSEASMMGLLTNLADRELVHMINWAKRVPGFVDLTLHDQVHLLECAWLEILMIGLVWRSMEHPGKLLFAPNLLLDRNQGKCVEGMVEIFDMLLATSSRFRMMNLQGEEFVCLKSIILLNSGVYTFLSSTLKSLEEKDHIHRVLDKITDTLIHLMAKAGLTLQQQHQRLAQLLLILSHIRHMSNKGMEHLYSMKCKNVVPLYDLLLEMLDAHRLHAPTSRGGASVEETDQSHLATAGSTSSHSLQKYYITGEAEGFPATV
Chain of phosphoglycerate mutase (Leishmania major) (Q4Q090 1-553): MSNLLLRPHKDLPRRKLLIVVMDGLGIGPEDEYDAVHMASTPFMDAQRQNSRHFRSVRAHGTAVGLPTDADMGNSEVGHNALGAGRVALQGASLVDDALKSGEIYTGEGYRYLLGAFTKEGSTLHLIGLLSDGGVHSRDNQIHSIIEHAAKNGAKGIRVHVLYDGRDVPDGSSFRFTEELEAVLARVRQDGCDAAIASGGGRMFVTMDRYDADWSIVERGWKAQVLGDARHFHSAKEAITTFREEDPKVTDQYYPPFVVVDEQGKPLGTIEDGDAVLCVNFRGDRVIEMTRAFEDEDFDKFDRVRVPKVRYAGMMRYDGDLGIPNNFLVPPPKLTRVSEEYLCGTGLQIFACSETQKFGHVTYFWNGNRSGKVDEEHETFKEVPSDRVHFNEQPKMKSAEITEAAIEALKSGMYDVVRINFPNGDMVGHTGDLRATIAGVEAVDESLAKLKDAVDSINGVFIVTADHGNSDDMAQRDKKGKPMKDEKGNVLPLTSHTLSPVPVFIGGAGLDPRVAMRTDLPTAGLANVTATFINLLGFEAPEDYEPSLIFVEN
Chain of Bile acid receptor (Homo sapiens) (Q96RI1 whole entry, looked up): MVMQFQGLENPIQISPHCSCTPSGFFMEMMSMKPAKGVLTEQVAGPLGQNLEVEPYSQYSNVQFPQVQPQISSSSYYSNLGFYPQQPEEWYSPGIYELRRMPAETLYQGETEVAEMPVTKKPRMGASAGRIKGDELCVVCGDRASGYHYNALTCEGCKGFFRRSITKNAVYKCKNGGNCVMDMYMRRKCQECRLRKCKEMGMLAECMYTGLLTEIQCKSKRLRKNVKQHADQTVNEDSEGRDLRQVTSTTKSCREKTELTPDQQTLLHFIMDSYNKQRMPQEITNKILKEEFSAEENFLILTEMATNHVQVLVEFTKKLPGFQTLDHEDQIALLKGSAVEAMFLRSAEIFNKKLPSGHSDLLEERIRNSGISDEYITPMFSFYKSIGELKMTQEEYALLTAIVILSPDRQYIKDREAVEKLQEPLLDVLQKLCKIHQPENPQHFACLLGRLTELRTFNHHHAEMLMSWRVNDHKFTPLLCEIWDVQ
Chain of Ubiquitin carboxyl-terminal hydrolase 1 (Homo sapiens) (O94782 whole entry, looked up): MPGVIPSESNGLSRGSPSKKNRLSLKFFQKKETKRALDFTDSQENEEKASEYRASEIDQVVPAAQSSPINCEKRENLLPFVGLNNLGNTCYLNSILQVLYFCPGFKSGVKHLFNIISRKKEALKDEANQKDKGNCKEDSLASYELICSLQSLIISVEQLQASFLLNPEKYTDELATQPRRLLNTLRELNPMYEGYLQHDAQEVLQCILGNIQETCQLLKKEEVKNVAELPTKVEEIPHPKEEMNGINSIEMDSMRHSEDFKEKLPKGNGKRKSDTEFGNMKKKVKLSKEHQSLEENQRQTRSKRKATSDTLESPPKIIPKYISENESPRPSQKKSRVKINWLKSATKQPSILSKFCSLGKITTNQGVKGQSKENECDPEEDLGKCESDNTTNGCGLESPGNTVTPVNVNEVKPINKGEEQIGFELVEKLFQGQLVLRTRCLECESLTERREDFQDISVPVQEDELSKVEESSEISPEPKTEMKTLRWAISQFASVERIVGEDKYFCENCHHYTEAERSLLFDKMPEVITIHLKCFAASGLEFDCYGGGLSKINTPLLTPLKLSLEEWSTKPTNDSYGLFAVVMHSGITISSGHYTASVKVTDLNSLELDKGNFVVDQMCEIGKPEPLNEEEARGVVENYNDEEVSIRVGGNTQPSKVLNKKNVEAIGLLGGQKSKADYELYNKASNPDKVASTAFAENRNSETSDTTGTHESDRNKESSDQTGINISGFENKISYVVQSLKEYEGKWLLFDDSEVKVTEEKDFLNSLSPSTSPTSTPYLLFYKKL

Turning to `CN(N=O)C(=O)N[C@H]1C(O)OC(CO)[C@@H](O)[C@H]1O` (some centres not stated), the call in [1] and in [2] was inactive.
In the case of `O=C(O)C=Cc1ccc(Cn2ccnc2)cc1`, the molecule was classed as inactive in test [1] and in test [2].
For the molecule `CCN1CCN(C(=O)N[C@H](C(=O)N[C@@H]2C(=O)N3C(C(=O)O)=C(CSc4nnnn4C)CS[C@@H]23)c2ccc(O)cc2)C(=O)C1=O`, the call in test [1] was inactive.
For the molecule `COc1cc2c(cc1O)CCC1C2CC[C@@]2(C)C1CC[C@@H]2O` (some centres not stated), in test [2], the outcome was inactive.
For the molecule `CC(C)[C@H](CO)Nc1nc(Nc2cccc(Cl)c2)c2ncn(C(C)C)c2n1`, the molecule was classed as inactive in test [2].
For `CC(C=CC1=C(C)CCCC1(C)C)=CC=CC(C)=CC(=O)Nc1ccc(O)cc1`, the Potency is 31.6 µM [inhibitor] (active) in test [3], 35.5 µM (active) in [5] and 39.8 µM (active) in [6]. The result in [4] was inactive. Moreover, the activation in [7] is 5.23% (inactive).
For the molecule `O=C1c2cccc(O)c2C(=O)c2c(O)cc(CO)cc21`, the Potency entry in test [6] is “inactive”. Besides, the activation in [7] was -14.5% (inactive).
Consider `Nc1nc2c(c(=O)[nH]1)N(C=O)[C@H](CNc1ccc(C(=O)N[C@@H](CCC(=O)O)C(=O)O)cc1)CN2`, for which the outcome in test [1] was inactive.
On the same count and under the same terms, the entry for `Cc1ccc(O)c(C(CCN(C(C)C)C(C)C)c2ccccc2)c1` (configuration not stated) is “inactive”; for `COc1ccc2c(c1OC)C(=O)OC2[C@H]1c2c(cc3c(c2OC)OCO3)CCN1C` (some centres not stated) it is “inactive”.
In the case of `OC[C@@H](O)[C@@H](O)[C@H](O)[C@@H](O)CO`, the Potency result in [3] is “inactive”. For the same molecule, the molecule was called inactive in test [4].
With `C[C@@]12C(=O)OC(=O)[C@@]1(C)C1CCC2O1`, the result in [1] was inactive.
As for `COc1ccc2cc([S+]([O-])Cc3ncc(C)c(OC)c3C)nc2c1`, the result in test [8], in [9] and in test [10] was inactive.
For the molecule `C[C@]12CC[C@@H]3c4ccc(O)cc4CC[C@H]3[C@H]1CC[C@H]2O`, in test [7], the activation is -15.8% (inactive).
For the molecule `OCC(O)C(O)C(O)CO` (configuration not stated), the outcome in test [1] was inactive.
In the case of `O=c1[nH]c(=O)n([C@H]2C[C@@H](O)[C@@H](CO)O2)cc1C=CBr`, the outcome in [8], in test [1], in [9] and in test [10] was inactive.
On to `Cc1cc(O)c2c(c1)C(=O)c1cccc(O)c1C2=O`, for which the call in test [1] and in test [2] was inactive. Further, the Potency result in [3] and in test [6] was “inactive” in each case.
As to `COc1cc2ncnc(Nc3cccc(Br)c3)c2cc1OC`, the molecule was called inactive in test [2].
Regarding `c1coc(CNc2ncnc3nc[nH]c23)c1`, the molecule was classed as inactive in test [1] and in test [2].
On to `CN(C)CC[C@H](c1ccc(Cl)cc1)c1ccccn1`, for which the molecule was classed as inactive in test [1].
Take `CCOC(=O)C1=C(C)NC(=S)NC1c1cccc(O)c1` (configuration not stated): the outcome in [1] and in test [2] was inactive.
On to `O=c1c(O)c(-c2ccc(O)c(O)c2)oc2cc(O)ccc12`, for which, in test [2], the result was inactive.
Consider `CN[C@H](CC(C)C)C(=O)N[C@H]1C(=O)N[C@@H](CC(N)=O)C(=O)N[C@@H]2C(=O)N[C@H]3C(=O)N[C@H](C(=O)N[C@H](C(=O)O)c4cc(O)cc(O)c4-c4cc3ccc4O)[C@H](O)c3ccc(c(Cl)c3)Oc3cc2cc(c3O[C@@H]2O[C@H](CO)[C@@H](O)[C@H](O)[C@@H]2O[C@H]2C[C@](C)(N)[C@H](O)[C@H](C)O2)Oc2ccc(cc2Cl)[C@H]1O`, for which the outcome in [8], in [9] and in [10] was inactive.
`COc1ccc(C(C)=O)c(O)c1`: the result in [1] was inactive.
Turning to `COc1ccc([C@@H]2CNC(=O)C2)cc1OC1CCCC1`, the molecule was called inactive in test [1] and in [2].
As for `CC(Oc1ccc(O)cc1)(P(=O)(O)O)P(=O)(O)O`, the molecule was classed as inactive in [2].
